# In the library only some 11% were active in any assay of this set; here they are far more common.
# 3T3 cytotox – Cytotoxic Profiling in NIH 3T3 Cell Line of Diverse Libraries Using Quantitative High-Throughput Screening. hit rate 4.3% among 94,000. Potency, µM (titrated, usually from 96.7 µM), usual class: inhibitors. NIH 3T3 viability, CellTiter-Glo ATP luminescence, 48-72 h; also: nearly all actives have a fitted effect of over 55% in size
#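 Luminescent ATP readout (CellTiter-Glo, 10 min RT) after 48 or 72 hr compound exposure of NIH 3T3 cells seeded at 400 cells/well in 1536-well format; quantitative HTS.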
# HEK293 tox – Cytotoxic Profiling in HEK 293 Cell Line of Diverse Libraries Using Quantitative High-Throughput Screening | Potency, µM (top dose mostly 115 µM), actives largely listed as inhibitors | hit rate 6.6% among 94,000 | HEK 293 viability, ATP luminescence (CellTiter-Glo), 48-72 h; also: nearly all actives have a fitted effect of over 60% in size
#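 Cells seeded first (HEK 293, 250 cells/well), then compound added by pintool. Incubation ran 48 or 72 hr at 37 degree Celsius. CellTiter-Glo was added and luminescence imaged after 10 min at room temperature.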
# Luciferase inh – Firefly luciferase inhibition profiling of diverse chemical library using quantitative high-throughput screening. Luciferin 4-monooxygenase (Photinus pyralis), P08659. purified P. pyralis luciferase, luminescence, biochemical. Potency, µM (highest dose often 115 µM), usual class: inhibitors. hit rate 2.5% among 76,000. AID 1347043, 2019; also: nearly all actives have a fitted effect of over 65% in size
# Target sequence (P08659 whole entry, looked up): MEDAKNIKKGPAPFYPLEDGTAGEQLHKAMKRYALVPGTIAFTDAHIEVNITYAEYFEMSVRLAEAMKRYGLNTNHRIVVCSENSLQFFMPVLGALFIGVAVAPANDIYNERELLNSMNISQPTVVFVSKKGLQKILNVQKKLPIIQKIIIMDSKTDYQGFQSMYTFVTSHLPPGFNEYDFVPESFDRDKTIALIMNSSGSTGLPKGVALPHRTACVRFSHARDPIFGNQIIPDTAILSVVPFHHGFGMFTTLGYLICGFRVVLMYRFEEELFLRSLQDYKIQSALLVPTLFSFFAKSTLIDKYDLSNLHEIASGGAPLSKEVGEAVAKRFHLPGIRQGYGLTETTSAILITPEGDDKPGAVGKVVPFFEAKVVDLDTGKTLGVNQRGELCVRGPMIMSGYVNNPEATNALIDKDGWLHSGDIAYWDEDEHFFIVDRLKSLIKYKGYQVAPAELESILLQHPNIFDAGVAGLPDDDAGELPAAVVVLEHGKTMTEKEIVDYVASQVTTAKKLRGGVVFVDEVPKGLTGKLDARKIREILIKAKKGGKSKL
#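 Purified P. pyralis luciferase (10nM final) in 50mM Tris acetate pH 7.5, 10mM Mg acetate, 0.01% Tween-20, 0.05% BSA with 10uM D-luciferin and 10uM ATP. Compounds titrated qHTS. Luminescence imaged on CCD.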
# hNpr1 antagonist – Natriuretic polypeptide receptor (hNpr1) antagonism - Primary qHTS; Potency, µM (top dose mostly 46.3 µM), hits mostly inhibitors; HEK293 hNpr1 GloSensor cGMP, ANP-stimulated luminescence; AID 1347048, 2019; hit rate 1.6% among 76,000; calls by dose curve; also: nearly all actives have a fitted effect of over 60% in size
#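 HEK293 cells stably expressing human Npr1 and cGMP GloSensor pGS-40F, loaded 2 h with 2% GloSensor reagent, given compound 30 min at room temperature. Luminescence read before and 20 min after 0.1 nM hNppA.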
# NPR1 antag cnf – Natriuretic polypeptide receptor (hNpr1) antagonism - Confirmation | hit rate 76% among 1,400 | shares compounds with hNpr1 antagonist | Potency, µM (titrated, usually from 57.6 µM), hits mostly inhibitors | HEK293 hNpr1 cGMP GloSensor luminescence, ANP-stimulated; calls by dose curve; also: nearly all actives have a fitted effect of over 70% in size
# Npr2 selectivity – Natriuretic polypeptide receptor (hNpr2) antagonism - Subtype selectivity assay; HEK293 hNpr2 GloSensor cGMP luminescence, CNP-stimulated; hit rate 67% among 1,400; shares compounds with hNpr1 antagonist; Potency, µM (series often up to 57.6 µM), usual class: inhibitors; calls by dose curve; also: nearly all actives have a fitted effect of over 70% in size
# FLuc inh counter – Natriuretic polypeptide receptor (hNpr1) antagonism - Confirmation firefly luciferase (FLuc) inhibition counterscreen | shares compounds with hNpr1 antagonist | purified FLuc enzyme, luminescence, Km substrate | Potency, µM (highest dose often 57.6 µM), most hits filed as inhibitors | hit rate 0.7% among 1,400
# GloSensor ctrl – Natriuretic polypeptide receptor (hNpr1) antagonism - Counterscreen GloSensor control cell line; HEK293 GloSensor cGMP, SNP-stimulated, luminescence; shares compounds with hNpr1 antagonist; Potency, µM (doses to about 57.6 µM), usual class: inhibitors; hit rate 69% among 1,400; calls by dose curve; also: nearly all actives have a fitted effect of over 70% in size
# Numbers stand for hits; . = inactive; ? = inconclusive; / = not tested or not shown. Unless noted, calls follow the shape of the dose curve; as a rule, active = well fitted curve in the direction sought with a large enough effect; inconclusive = small, poorly fitted or top-dose-only effect, or another doubt; inactive = no such curve, though single readings can be large; an effect the other way counts as inactive or inconclusive.
SMILES,3T3 cytotox,HEK293 tox,Luciferase inh,hNpr1 antagonist,NPR1 antag cnf,Npr2 selectivity,FLuc inh counter,GloSensor ctrl
O=C(NCc1ccccc1)c1ccccc1OC1CN(Cc2ccc(O)c(F)c2)C1,?,?,.,.,/,/,/,/
O=C(C1CCCN(S(=O)(=O)N2CCCC2)C1)N1CCC(Cc2nncn2-c2ccccc2)CC1 (stereo unspecified),.,.,/,/,/,/,/,/
CCn1cc(-c2ccc(C)cc2)cc1C(=O)N1CCN(c2ccccn2)CC1,35µM,32µM,.,14µM,19µM,19µM,.,15µM
O=C1N(Cc2ccccn2)C[C@H]2CN(Cc3ccc(C(F)(F)F)cc3)CCN12,?,?,.,?,/,/,/,/
COc1ccc(S(=O)(=O)N[C@H]2C[C@@H](c3nc(-c4ccc(OC(F)(F)F)cc4)no3)N(C)C2)cc1,?,?,.,11.2µM,21.7µM,21.7µM,.,17.2µM
CN(Cc1cccnc1)Cc1nc(C2(O)CCN(Cc3ccc(C(F)(F)F)cc3)CC2)cs1,.,.,.,1µM,0.86µM,1.7µM,.,0.86µM
COc1cc(CN2CCC(C)(c3noc(C4CCOCC4)n3)CC2)cc(OC)c1,.,.,.,?,?,?,.,.
CCOc1ccc(CC(=O)N2CCC(Cc3nc(-c4ccccc4)no3)CC2)cc1,?,22.4µM,.,15.8µM,13.7µM,17.2µM,.,12.2µM
C=CCOC(=O)C1=C(C)N=C2SC=C(CC(=O)N3CCCC3)N2C1c1cc(OC)cc(OC)c1 (stereo unspecified),.,?,.,10µM,17µM,15µM,.,.
O=C(Cc1ccc2c(c1)OCO2)N1CCNc2cnc(Nc3cccc(F)c3)nc2C1,?,?,.,40µM,35µM,35µM,.,35µM
O=C(NCC1CCCO1)Nc1cccc(-c2nnc3n2CCCC3)c1 (stereo unspecified),.,.,.,.,/,/,/,/
O=C(Nc1cccc(F)c1)C1CCN(c2cc(C(F)(F)F)ncn2)CC1,?,?,.,11.2µM,21.7µM,?,.,19.3µM
Cc1ccc(CNC(=O)N2CCCC(c3nn(C)c(=O)n3Cc3ccccc3)C2)cc1 (stereo unspecified),.,.,.,.,/,/,/,/
CC(=O)N1CCCN(Cc2ccc3c(c2)OCO3)c2ccccc21,?,?,.,.,/,/,/,/
O=C(Nc1cc(F)cc(C(F)(F)F)c1)N1CCCOC(Cn2cccn2)C1 (stereo unspecified),?,?,.,13µM,22µM,22µM,.,19µM
COc1ccc(C(=O)Nc2ccc3c(c2)CN(Cc2ccccc2Cl)C(=O)C(C)O3)cc1OC (stereo unspecified),?,?,.,.,/,/,/,/
CCC(Cn1cnc(-c2ccccc2)c1-c1ccc(C#N)cc1)N1CCN(C)CC1 (stereo unspecified),?,79µM,.,11µM,24µM,17µM,.,.
Cc1ccc(-c2cccc(CN3CCCC(NC(=O)Cc4ccccc4)C3)c2)cc1Cl (stereo unspecified),.,.,/,/,/,/,/,/
COc1ccc(CN2C[C@H]3CN(Cc4ccc(C)cc4)CCN3C2=O)cc1,?,?,.,17.8µM,17.7µM,22.2µM,.,19.8µM
O=C(Cn1c(=O)oc2ccccc21)NCC12CCCC=C1NC(=O)CC2 (stereo unspecified),.,.,.,.,/,/,/,/
CC(C)c1noc(-c2cn(C3CCN(C(=O)c4cccc(F)c4)C3)nn2)n1 (stereo unspecified),?,?,.,?,/,/,/,/
O=C1c2cnc(-c3ccsc3)nc2OCCN1CC1CC1,.,?,?,.,/,/,/,/
COCCO[C@H]1C(=O)N(C2CCN(C(=O)COc3ccccc3)CC2)[C@H]1c1ccncc1,.,.,.,.,/,/,/,/
Cc1ccc(C(=O)N2CCC(Cc3nc(-c4ccc(F)cc4)no3)CC2)cn1,?,?,.,1.1µM,1.4µM,1.9µM,.,1.5µM
Cc1cccc(-n2ncc3c2CCCC3NC(=O)c2c(F)ccc(F)c2F)c1C (stereo unspecified),?,.,.,5.01µM,10.9µM,10.9µM,.,8.62µM
SMILES,3T3 cytotox,HEK293 tox,Luciferase inh,hNpr1 antagonist,NPR1 antag cnf,Npr2 selectivity,FLuc inh counter,GloSensor ctrl
CC(C)n1c(C2CCN(C(=O)C3CCCO3)CC2)nn(C)c1=O (stereo unspecified),.,.,/,/,/,/,/,/
Cc1cc(=O)n(CC(=O)Nc2ccccc2C)c(N2CCc3ccccc3C2)n1,?,?,.,?,?,.,.,.
CC(C)c1noc(-c2cn(C3CCN(C(=O)c4cccc(Cl)c4)C3)nn2)n1 (stereo unspecified),?,?,.,?,24.3µM,27.3µM,.,21.7µM
CC(C)c1ccc(C(=O)N2CCC(Cc3nc(-c4ccc(F)cc4)no3)CC2)cc1,?,?,.,1.4µM,1.4µM,1.7µM,.,1.4µM
C[C@]1(CO)[C@H]2Cc3sc(NC(=O)c4ccc(F)cc4)nc3[C@@H](CC(=O)NCc3cccs3)[C@]2(C)CC[C@H]1O,?,?,.,.,/,/,/,/
CC(=O)Nc1ccc(C(=O)N2CCC3(CC2)N=C(c2ccc(Cl)cc2)NO3)cc1,.,?,.,?,21.7µM,?,.,21.7µM
O=C(CCC1CCCN(S(=O)(=O)c2ccccc2)C1)N1CCN(c2ccccn2)CC1 (stereo unspecified),?,44.7µM,.,?,?,?,.,?
CC(C)c1cccc(NC(=O)C2CCN(C(=O)c3ncn4c3COC(c3ccc(F)cc3)C4)CC2)c1 (stereo unspecified),.,?,.,11.2µM,?,?,.,?
O=C(CN1C(=O)COc2ccc(C(=O)COc3cccc(F)c3)cc21)NCc1ccc2c(c1)OCO2,.,.,.,.,/,/,/,/
Cc1nc(C)c(C)c(N2CCC(Oc3ccc4ccccc4c3)(C(=O)O)CC2)n1,.,.,.,.,/,/,/,/
Cc1cccc(C(=O)N2CCC(Cc3nc(C(C)C)no3)CC2)c1,?,?,.,.,/,/,/,/
Cc1cccc(NC(=O)Cn2c(N3CCc4ccccc4C3)nc(C)cc2=O)c1,?,45µM,.,.,.,?,.,?
COc1ccc2nc(C[C@@H]3C[C@@H](C(C)C)[C@H](CNCc4ccccc4OC)C=C3C)[nH]c2c1,28µM,20µM,.,.,?,?,.,.
CNC(=O)c1cc(-c2ccccc2C)cc2c1OCCN2Cc1cccnc1,?,?,.,?,?,?,.,.
COc1ccc(S(=O)(=O)N2CCC3(CC2)CC(N(C)Cc2ccccc2)CCO3)cc1 (stereo unspecified),?,?,.,11.2µM,27.3µM,?,.,?
